Most compounds without a hit are left out; they make up all but 21% or so of the library.
Sm TGR inh: inhibitors of Schistosoma mansoni thioredoxin glutathione reductase. Q962Y6. purified TGR, DTNB reduction, TNB absorbance 405 nm. Potency, µM (top dose mostly 114 µM), without a hit: at the top dose activity change, negative = inhibition, usual class: inhibitors. actives 3% (n = 360,000); note: potency is the fitted concentration of half-maximal effect; % is set by controls: 0 for no effect and ±100 for the full control effect; nearly all actives have a fitted effect of over 60% in size
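First, TGR (20 nM dispensed) and NADPH were mixed with compound. Second, a 15 min room-temperature incubation followed. Third, further NADPH and then DTNB were added to start the reaction. Finally, TNB absorbance was monitored kinetically.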
Pf growth 48h: inhibits P. falciparum growth in the first generation, 48 h | P. falciparum luciferase growth in erythrocytes, 48 h | Potency, µM (highest dose often 28.7 µM), for the others: at the highest dose activity change, negative = inhibition, most hits filed as inhibitors | actives 5.9% (n = 310,000); note: potency is the fitted concentration of half-maximal effect; % is set by controls: 0 for no effect and ±100 for the full control effect
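Cell-based growth assay: transgenic P. falciparum expressing firefly luciferase, cultured in red cells within RPMI 1640 containing 0.5% w/v Albumax, 24 mM bicarbonate and gentamycin. A drop in luciferase activity indicates inhibition.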
Shiga inhibitor: blocks Shiga toxin action in Vero cells | Vero cells, Shiga toxin protein synthesis inhibition reporter | inhibition, % at 38.7 µM | actives 9.2% (n = 290,000); in the data active = inhibition mostly above about 28%, no sharp cut-off; inactive = mostly below about 43%; note: 0% is about no effect
NS1 function inh: influenza NS1 inhibition. Potency, µM (series often up to 46.1 µM), without a hit: at the highest dose activity, positive = more growth. actives 0.4% (n = 270,000). AID 2326; calls by dose curve; note: potency is the fitted concentration of half-maximal effect; actives are rising curves; nearly all actives have a fitted effect of over 50% in size
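Growth recovery, yeast-based: influenza A NS1 expressed in S. cerevisiae causes slow growth, and suppressors are detected by OD600. The parent strain without NS1 is used as positive control.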
Pf growth 96h: P. falciparum growth inhibition at 96 hour, primary screen for plastid delayed-death inhibitors | P. falciparum luciferase reporter growth, 96 h | Potency, µM (titrated, usually from 28.7 µM), for inactives: top-dose activity change, negative = inhibition, usual class: inhibitors | actives 6.9% (n = 320,000) | AID 504834; note: potency is the fitted concentration of half-maximal effect; % is set by controls: 0 for no effect and ±100 for the full control effect
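Compounds incubated with erythrocytes infected by luciferase-expressing P. falciparum (2% hematocrit, 0.05% parasitemia final) for 96 hours, 37 C in 5% CO2. Growth inhibition scored as decreased luciferase luminescence.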
CHX counter: counter-screen for Shiga toxin inhibitors: cycloheximide protein synthesis inhibition. cell reporter, cycloheximide protein synthesis inhibition counterscreen. actives 12% (n = 300,000). AID 2314. max response, %; in the data active = max response mostly above about 13%, no sharp cut-off; inactive = mostly below about 14%; note: read at 38.3 µM for the half of the compounds with a filed dose; 0% is about no effect
An asterisk follows results filed as active; ? = inconclusive; · = not tested or not shown; + = active, no number; [ ] = remark or other dose. Unless noted, calls come from the whole dose curve; as a rule, active = well fitted curve in the direction sought with a large enough effect; inconclusive = small, poorly fitted or top-dose-only effect, or another doubt; inactive = no such curve, though single readings can be large; an effect the other way counts as inactive or inconclusive.

SMILES	Sm TGR inh	Pf growth 48h	Shiga inhibitor	NS1 function inh	Pf growth 96h	CHX counter
CSc1ccc(C(=O)C2CCCN(C(=O)c3nn(C)c(=O)c4ccccc34)C2)cc1 (centres undefined)	14.1µM*	15.8%	1.2	2.1%	15.3%	1.4
CCCOc1ccc(C(=O)Nc2cc(-c3nc4cc(C)cc(C)c4o3)ccc2C)cc1	0.4%	·	·	·	·	·
CCCC[C@@H](CN[C@H](C)CNC)NCC1CCC(C(C)(C)C)CC1 (some centres undefined)	0.4%	?	-5.6	-5.4%	?	-0.6
CCOc1ccc(C(=O)NCC(=O)NCC(c2ccco2)N2CCCCC2)cc1OCC (centres undefined)	-4.8%	?	·	·	-17.8%	·
COc1ccc(N2CC(C(=O)Nc3nnc(SCC(=O)N4CCOCC4)s3)CC2=O)cc1 (centres undefined)	-20.7%	-19.7%	-1.1	19.8%	6.57µM*	-0.6
CNc1nc(-c2ccccc2)cc(C)c1S(C)(=O)=O	5.4%	-5.5%	27.4	-1.3%	-25.1%	28.8
Cc1ccc(S(=O)(=O)N(C)C)cc1NC(=O)CN1C(=O)NC2(CCCc3ccccc32)C1=O (centres undefined)	-6.9%	-8.1%	17.8	-7.8%	-18.8%	-1.8
Cc1cccc(NC(=O)c2onc3c2CCCC3)n1	4.1%	0.0%	22.9	-9.9%	75.9%	33.3*
O=C(NNC(=O)c1ccccc1O)c1ccco1	0.5%	250.0%	96.9*	·	-28.8%	26.7*
Cc1ccc(CNC(=O)c2cc(-c3ccc(Cl)cc3)on2)cc1	0.6%	·	·	·	·	·
Cc1ccc(CNc2oc(-c3ccco3)nc2S(=O)(=O)c2ccccc2)cc1	0.0%	10.4µM*	9.3	-11.3%	?	9.3
CC(C(=O)O)n1nnc2ccccc21 (centres undefined)	9.4%	32.9%	10.9	-1.6%	58.4%	-2.3
CC(C)(C)c1ccc(COC(=O)Nc2ccc(F)cc2)cc1	-4.7%	-23.4%	35.2*	7.2%	?	19.2*
Clc1ccc(-c2csc(Nc3cccnc3)n2)cc1	0.4%	9.7%	34.1	2.5%	2.5%	12.4
Cn1cccc1CNCCc1ccccc1F	-29.6%	-4.9%	-9.2	0.8%	2.62µM*	1.6
O=C(NCc1ccc(C(F)(F)F)cc1)C1CC(c2ccccc2[N+](=O)[O-])=NO1 (centres undefined)	3.9%	5.3%	-13.8	-1.5%	6.7%	4.9
O=C1NCCN(Cc2cccc(Oc3ccccc3)c2)C1CC(=O)N1CCCCC1 (centres undefined)	?	-27.6%	-21.1	2.9%	-11.7%	-1.6
CC(C)(C)C(=O)NC(=S)Nc1ccc(C(F)(F)F)cc1	-35.3%	13.6%	61.4*	-0.6%	-4.0%	43.2*
COc1ccc(CCNC(=O)c2cc3c(cc2Cl)N2CCCCCC2=NS3(=O)=O)cc1	-7.1%	?	·	·	-17.2%	·
COc1ccc(/C=C/C(=O)OCC(=O)Nc2ccc(Cl)cn2)cc1	-21.3%	-1.5%	-16.5	·	10.5%	2.2
O=C(Nc1cccnc1)c1ccc(NC(=O)c2ccco2)cc1	-3.9%	20.4%	60.8	-4.6%	·	18.5*
CCOC(=O)c1c(C)oc2c1c(CN1CCN(C(=O)OCC)CC1)c(O)c1ccccc12	0.562µM*	115.1%	104.0*	-43.1%	-30.8%	70.7*
Cc1ccc(CN(CC(=O)NC2CCCC2)C(=O)CSc2nnc(COc3ccccc3)o2)cc1	-11.1%	-4.0%	8.3	12.2%	?	-2.1
CCOC(=O)c1csc(NC(=O)C2=COCCO2)n1	-4.4%	153.0%	63.3*	4.0%	157.1%	40.5*
CCOC(=O)c1c(C)oc2c1c(C=NCCC(=O)O)c(O)c1ccccc12	-10.0%	-4.7%	42.5	·	-11.9%	6.8
SMILES	Sm TGR inh	Pf growth 48h	Shiga inhibitor	NS1 function inh	Pf growth 96h	CHX counter
Cc1ccc(NC(=O)N(Cc2ccco2)C(C)c2ccco2)cc1C (centres undefined)	1.0%	?	-13.6	-60.5%	?	10.5*
CC(=O)NC(Cc1ccc(N(CCCl)CCCl)cc1)C(=O)NC(CC(C)C)C(=O)O (centres undefined)	28.2µM*	14.3%	-5.8	7.1%	10.4µM*	0.2
COc1cccc(NC(=S)N(CCCN2CCOCC2)Cc2cn(C)c3ccccc23)c1	1.6%	-21.5%	-8.3	-0.6%	?	0.1
CSc1nc(NC(C)(C)C)nc(Oc2ccc(=O)n(C)n2)n1	-17.4%	-10.9%	33.2	-1.9%	33.8%	-1.8
Cc1ccc(CCNC(=O)CCS(=O)(=O)c2ccc(Br)cc2)cc1	6.5%	-16.5%[1.15 µM]	-6.5	0.4%	?	-7.3
COC(=O)C1=C(c2ccc(OC(F)(F)F)cc2)C[C@@H]2CC[C@H]1N2C(=O)NCCOc1ccc(OC)cc1	-5.1%	?	·	·	5.86µM*	·
COc1cccc(/C=N/N2C(=O)NC3(CCCCC3)C2=O)c1O	0.2%	·	51.4	9.0%	-1.3%	37.2*
Cc1cccc(Cc2cnc(NC(=O)c3ccc(C)o3)s2)c1	2.4%	·	71.0*	-77.8%	-32.3%	34.7*
CC(=O)Nc1ccc(-c2csc(NC(=O)C3=COCCO3)n2)cc1	-24.3%	86.1%	·	·	137.8%	·
COC(=O)C1=C(c2ccccc2OCc2ccccc2)C[C@@H]2CC[C@H]1N2C(=O)NCCCOC(C)C	-2.1%	?	·	·	5.22µM*	·
Cc1cccc(N2C(=O)CC(N3CCC(c4nc5ccccc5[nH]4)CC3)C2=O)c1 (centres undefined)	35.5µM*	·	-13.5	-93.9%	20.4%	1.1
CC1CCCCN1S(=O)(=O)c1ccc2c(c1)CCN2C(=O)C1CC1 (centres undefined)	1.6%	0.2%	-4.8	-7.8%	?	-2.1
N#CCSc1ccsc1C(=O)Nc1ccc(F)cc1	-13.6%	40.4%	32.1	0.9%	16.2%	21.6*
Cc1nc2nc3c(c(=O)n2[nH]1)CCC3	-18.0%	-11.6%	-7.3	4.1%	23.8%	-3.5
CCNS(=O)(=O)c1ccc(CCC(=O)NCc2ccccn2)cc1	18.3%	0.0%	·	4.9%	18.7%	4.8
O=C(Nc1ccccc1Cl)C1Cc2ccccc2O/C1=N\O (centres undefined)	-0.2%	65.1%	87.3*	-7.2%	?	43.8*
CC(C)Oc1cccc(C(=O)C2CCCN(Cc3ccc4nonc4c3)C2)c1 (centres undefined)	-2.5%	-30.0%	17.1	-6.7%	-18.5%	-1.4
CCOC(=O)CCc1c(C)c2ccc(OCC(=O)OC(C)C)cc2oc1=O	-3.6%	9.9%	+	-48.7%	34.9%	33.8*
CCOC(=O)c1cnc2ccccc2c1Nc1ccc(C(=O)O)cc1	47.8%	?	-5.9	0.9%	?	11.6
COc1ccc(/C(C)=N/NC(=O)OC(C)(C)C)cc1[N+](=O)[O-]	-0.9%	-20.7%	78.9*	-7.0%	?	22.3*
CCC(=O)Nc1cc(C)c(NC(=O)CCc2ccccc2)cn1	2.9%	17.0%	-0.5	7.2%	?	-2.1
CC(=O)c1cccc(Nc2nc(-c3sc(C)nc3C)cs2)c1	0.6%	-20.0%	20.1	-13.6%	362.1%	11.6*
Cc1ccc(NC(=O)c2cccc(S(=O)(=O)N(C)C3CCCCC3)c2)nc1	4.3%	5.22µM*	·	·	9.28µM*	·
CN(C)CC1CCCCC1C1(O)c2ccccc2CSc2sccc21 (centres undefined)	3.0%	9.28µM*	-34.2	12.4%	?	-7.1
CCC(=O)Nc1cccc(NC(=S)NC(=O)c2ccc(C)cc2)c1	·	56.7%	101.6*	6.8%	33.9%	46.0*

High-throughput results as filed in PubChem.
